# Measurements: PubChem BioAssay (NCI)
# Values joined by “and” are separate entries in the source; they are usually repeats but may differ in a detail not shown here. Equal values may be shown once. About 83,000 compounds went through this panel and 20% of them were active in at least one assay; those are over-represented in the sample as a whole.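 Plates (96-well) were seeded with cells, treated with compound at one concentration, and incubated for 48 hours before percent growth was determined.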 Values without a mark were called inactive. Active and inactive are the calls of the source. The calls were made as follows: active = growth percent below 10; inactive = the rest.
# Test system: HL-60(TB) leukemia
# Experiment: NCI-60 one-dose screen, 48 h (100 = growth as untreated, 0 = no growth, -100 = all killed)
# Details: 10 µM unless noted
row,SMILES,growth
1,CCN1CCN(Cc2cn(CC(=O)Nc3ccc4c(ccn4Cc4ccccc4)c3)nn2)CC1,95.5%
2,COc1ccc(-c2nsc3c2NC(=O)CC3c2ccc(F)cc2)cc1 (centres undefined),7.88% (active)
3,FC(F)(F)c1ccc(-c2cn3nc(-c4c[nH]c5ccc(Br)cc45)sc3n2)cc1,96.9%
4,CN(C)CCC(=O)Nc1ccc(-n2cc(-c3cccc(NC(=S)Nc4cccc(-c5cn(-c6ccc(NC(=O)CCN(C)C)cc6)nn5)c4)c3)nn2)cc1,94%
5,CCN(CC)CCOc1ccc(C(=C(C)c2ccc(Cl)cc2)c2ccc(OCCN(CC)CC)cc2)cc1,-55.5% (active)
6,C/C(=N/NC(=O)Cn1c2ccccc2c2ccncc21)c1cccs1,83.5%
7,Cc1ccc(S(=O)(=O)OCCN(CCOS(=O)(=O)c2ccc(C)cc2)c2c[nH]c(=O)[nH]c2=O)cc1,99.2%
8,O=c1scc(-c2ccc(C(F)(F)F)cc2)s1,92.7%
9,O=C1N(C2CCCCC2)C(=O)N1C1CCCCC1,-16.2% (active)
10,CCOC(=O)c1cc(C(=O)c2ccc(OC)c(OC)c2)n2ccc(-c3ccccn3)cc12,110%
11,FC(F)(F)c1ccc(-c2cnc(-c3nn[nH]n3)nc2NC2CCCCCC2)cc1,31.1% [50 µM]
12,c1cc[n+](C2c3ccccc3C([n+]3ccccc3)c3ccccc32)cc1 (centres undefined),88.3%
13,C#Cc1c2c(c(OC)c3c1OCO3)[C@H]([C@H]1OC(=O)c3c1ccc(OC)c3OC)N(C)CC2,72.5%
14,CN(C)c1ccc(C(=C2C=CC(=[N+](C)C)C=C2)c2ccccc2Cl)cc1,-48.7% (active) and 9.12% (active)
